Experimental data reported in PubChem BioAssay AID493175 (National Center for Advancing Translational Sciences (NCATS), 2011).
Results filed as inconclusive are left out. Values without a mark were called inactive. The call rests on the fitted dose curve; in most records, active means well fitted curve in the direction sought with a large enough effect; inconclusive means small, poorly fitted or top-dose-only effect, or another doubt; inactive means no such curve, though single readings can be large or run the other way.

Target: Luciferin 4-monooxygenase (Photinus pyralis) (UniProt P08659)
Sequence (P08659 whole entry, looked up): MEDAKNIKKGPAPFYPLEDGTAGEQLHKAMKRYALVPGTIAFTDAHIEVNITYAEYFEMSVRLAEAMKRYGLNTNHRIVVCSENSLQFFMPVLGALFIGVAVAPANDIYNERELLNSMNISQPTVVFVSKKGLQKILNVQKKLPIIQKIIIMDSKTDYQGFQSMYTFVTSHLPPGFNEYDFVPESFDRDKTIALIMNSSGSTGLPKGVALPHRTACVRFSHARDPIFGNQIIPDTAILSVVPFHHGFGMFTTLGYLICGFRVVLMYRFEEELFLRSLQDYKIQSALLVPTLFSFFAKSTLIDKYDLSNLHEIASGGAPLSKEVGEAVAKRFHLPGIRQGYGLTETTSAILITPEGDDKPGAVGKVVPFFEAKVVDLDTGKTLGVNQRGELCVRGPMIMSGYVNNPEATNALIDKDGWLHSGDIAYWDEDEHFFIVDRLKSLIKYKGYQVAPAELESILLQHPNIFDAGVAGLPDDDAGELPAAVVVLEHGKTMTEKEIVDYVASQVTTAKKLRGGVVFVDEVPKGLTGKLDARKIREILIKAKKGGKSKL
Test: miR-21 counterscreen using purified firefly luciferase
Details: purified P. pyralis luciferase, luminescence; series mostly up to 57.5 µM; activity change, negative = inhibition: at the top concentration
Description: MLPCN Grant: 1 R21 NS059478-01 Assay Provider: Qihong Huang, The Wistar Institute NCGC Assay Overview: MicroRNAs (miRNAs) are endogenously encoded small (~20-25 nucleotides), nonprotein-coding RNAs that are involved in post-transcriptional repression of target messenger RNAs (mRNAs) (Le and Hannon, 2004). Estimated to be involved in the regulation of 30% of all protein-coding mRNAs (Filipowicz et al., 2008), miRNAs play a significant role in many biological processes including cellular differentiation and tissue development (Ghildiyal and Zamore, 2009). […] Compounds active in the miR-21 FLuc assay were clustered using Leadscope and active chemical series were prioritized based on chemical properties, potential for medicinal chemistry optimization, and SAR. Within each chemical series, representative compounds were re-acquired to test for activity in a secondary assay based on the quality of their CRC, efficacy, and potency. This secondary assay to determine if compounds active in the miR-21 FLuc assay were just luciferase inhibitors. Compounds found active in both the miR-21 FLuc and purified FLuc assays are considered as false positives. Keywords: NIH Roadmap, MLPCN, MLSMR, qHTS, miR-21, firefly luciferase, FLuc, miRNA.
NCGC Assay Protocol Summary: Reagents: 50mM Tris acetate, pH 7.5; 10mM Mg acetate; 10uM D-luciferin (Sigma #L9504); 10uM ATP; 0.01% Tween-20; 0.05% BSA; 10nM P. pyralis luciferase (Sigma #L9506) Control compounds used were two known firefly luciferase inhibitors (compounds (2) and (5) in Auld et al., 2010), and DMSO. Assay Summary: Three microliters containing firefly luciferase substrates in buffer (final concentrations: 50mM Tris acetate, pH 7.5, 10mM Mg acetate, 0.01% Tween-20, 0.05% BSA, 10uM D-luciferin, and 10uM ATP) are dispensed into each well of a Greiner white, solid-bottom 1536-well format plate using a flying reagent dispenser (FRD). These assay plates were then treated with 23nL of compound or DMSO using a Kalypsys pin tool, which allows for delivery of a 6-point interplate titration of each compound to the assay plate (quantitative HTS), with a final compound concentrations ranging from approximately 60 µM to 7pM. One microliter of firefly luciferase in […] Tris-acetate buffer was then delivered by FRD to each well for a final enzyme concentration of 10nM. Luciferase activity was then measured using a ViewLux CCD imager (PerkinElmer), with an average exposure time of 2-30 seconds (2X binning, medium/high gain).

Row | Compound | activity change, negative = inhibition [%]
1 | Cc1ccc(SCC(=O)Nc2ccc3oc(-c4ccc(F)cc4)nc3c2)cc1 | -1.61
2 | Cc1ccc(NC(=O)Cn2nnc(-c3nc(-c4ccc(Cl)cc4)no3)c2N)cc1C | 1.35
3 | Cc1ccc(CNc2nc(-c3ccco3)nn2S(C)(=O)=O)cc1 | 1.57
4 | Cc1ccc2c(C)c(C(=O)N(C)C(C)c3ccncn3)oc2c1C (stereo not given) | 2.25
5 | COc1ccc(OCC(=O)Nc2cc(-c3nc4ccccc4s3)ccc2C)cc1 | -18.9
6 | COc1nc(Nc2cccc(C(F)(F)F)c2)nc(OC)n1 | -6.49
7 | COc1ccc(CCNc2ncnc3c2cnn3-c2cc(Cl)ccc2C)cc1 | 1.58
8 | Cc1ccc(C(=O)Nc2ccc3c(c2)N(C)C(=O)c2ccccc2S3)cc1 | -1.26
9 | CCC(Oc1ccccc1F)C(=O)N1CCC(c2nc3ccccc3s2)CC1 (stereo not given) | 3.23
10 | Cc1cc(C)cc(NC(=O)CSc2nnc(-c3ccccc3C)o2)c1 | -8.21
11 | Cc1nnc(SCc2nc(N)nc(Nc3ccccc3)n2)s1 | -25.9
12 | CC(C)C(=O)Nc1nc2c(s1)CC(C(C)(C)C)CC2 (stereo not given) | -17.6
13 | COc1ccc(-c2nc(SCc3ccccc3)n(S(C)(=O)=O)n2)cc1 | 1.64
14 | O=S(=O)(c1ccc(F)cc1)n1ccc(-c2cnc(-c3ccccc3)s2)n1 | -19.1
15 | COc1ccc(-c2nnc(SCC(=O)Nc3cccc(F)c3)s2)cc1 | -12.9
16 | Cc1cccc(OCc2nnc(SCC(=O)Nc3ccc(N4CCOCC4)cc3)o2)c1 | 0.777
17 | Fc1ccccc1CSc1nnc(-c2cnccn2)n1Cc1ccco1 | -4.71
18 | COc1ccc(OCC(=O)Nc2ccc(-c3nc4cc(C)c(C)cc4o3)cc2)cc1 | -0.217
19 | CN(C)c1ccc(CNc2nc(-c3ccco3)nn2S(C)(=O)=O)cc1 | 1.82
20 | CCS(=O)(=O)c1ncc(Cl)c(C(=O)N(Cc2ccccc2)c2ccc(OC)cc2)n1 | -13.7

Row | Compound | activity change, negative = inhibition [%]
21 | COc1cccc(NC(=O)CSc2nnc(-c3cccs3)o2)c1 | -3.97
22 | COc1ccccc1Nc1nn2c(=O)c3ccc(C(=O)NCCc4ccccc4)cc3nc2s1 | -1.8
23 | Cc1ccc(-c2nc(NCc3ccco3)n(S(C)(=O)=O)n2)cc1 | 0.606
24 | Cc1c(-c2nnc(SCC(=O)Nc3ccccc3F)o2)nnn1-c1ccc(F)cc1 | -20
25 | O=C(CSc1nnc(-c2ccc(Cl)cc2)o1)Nc1ccc(F)cc1 | -3.58
26 | Cc1cccc(N2CCN(C(=O)C3CCN(c4ncnc5c4nc4n5CCCCC4)CC3)CC2C)c1 (stereo not given) | -15.3
27 | COc1cc(-c2nc3cnccn3c2Nc2ccc(C(C)C)cc2)ccc1O | -1.34
28 | CC(C)S(=O)(=O)c1oc(-c2cccs2)nc1S(=O)(=O)c1ccc(F)cc1 | -14.5
29 | CS(=O)(=O)c1ncc(Cl)c(C(=O)N2CCN(c3cccc(Cl)c3)CC2)n1 | -18.8
30 | COCC(=O)Nc1c(C(=O)Nc2ccc3c(c2)OCCO3)oc2ccccc12 | -14.9
31 | CCCCOc1ccccc1CC1C(=O)Nc2ccc(Br)cc21 (stereo not given) | -3.67
32 | CCS(=O)(=O)c1oc(-c2ccc(F)cc2)nc1S(=O)(=O)c1ccccc1 | 0.873
33 | CCCn1c(=O)c2sccc2n2c(CCCC(=O)Nc3ccc(Oc4ccc(Cl)cc4)cc3)nnc12 | -2.62
34 | CSc1nsc(SCC(=O)Nc2ccc(F)cc2F)n1 | -4.78
35 | COc1cc(Cl)c(C)cc1Nc1c2c(nc3ccccc13)CCC2 | 2.63
36 | CCc1nonc1NC(=O)c1oc2ccc(C)cc2c1C | -2.28
37 | CN(C(=O)CSc1nnc(-c2ccccc2F)o1)C1CCCCC1 | -17.4
38 | Cn1c(=O)[nH]c2cc(-c3noc(-c4ccc(F)cc4)n3)ccc21 | -17.8
39 | Cc1cc(SCC(=O)Nc2nsc(-c3ccc(C(C)(C)C)cc3)n2)nc2ccccc12 | 1.68
40 | COc1ccccc1NC(=O)c1sc2nc3c(cc2c1N)CN(Cc1ccccc1)CC3 | -1.23
